Assay outcomes deposited in PubChem BioAssay by National Center for Advancing Translational Sciences (NCATS).
This is a sample that favours compounds with a hit; in the whole collection about 13% have one here.
HCV inh = HCV inhibition; Huh7.5.1 HCVcc-Cre infection, luciferase reporter, 44 h; actives 3.4% (n = 340,000); Potency, µM (series often up to 41.8 µM), usual class: inhibitors; AID 651820
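A cell-based infection assay in which seeded cells (1,000 per well) receive test compound after 4 h, are inoculated with HCVcc-Cre at approximately 0.5 moi, and are incubated 44 h before luminescence detection.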
Pf growth 96h = inhibits malaria parasite growth, 96 h; P. falciparum luciferase reporter growth, 96 h; Potency, µM (series often up to 28.7 µM), hits mostly inhibitors; actives 6.9% (n = 320,000); AID 504834
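Luminescence readout: decreased luciferase signal marks inhibited growth of reporter-expressing P. falciparum in infected red cells (2% hematocrit, 0.05% parasitemia final), exposed to compound two generations (96 h, 37 C, 5% CO2).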
Pf growth 48h = inhibits P. falciparum growth in the first generation, 48 h; actives 5.9% (n = 310,000); P. falciparum luciferase growth in erythrocytes, 48 h; Potency, µM (series often up to 28.7 µM), hits mostly inhibitors; AID 504832
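Luciferase-expressing parasites in RBCs, 2% Hct / 0.1% parasitemia final; RPMI 1640 + 0.5% Albumax; 37 C, 5% CO2, one generation; luminescence read-out, lower signal = inhibition.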
HCMV inh = inhibitors of human cytomegalovirus; HFF cells, HCMV-luciferase reporter, 72 h; stronger effect = lower value; activity change, negative = inhibition, % at 57.5 µM; actives 4.5% (n = 410,000); in the data active = activity change below about -60%; inconclusive = no clear call, values can overlap the other calls; inactive = above about -39%
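Inhibition of viral replication was scored as loss of reporter luminescence in HFFs infected with HCMV-luciferase (MOI 1 PFU/cell) for 72 h; compounds tested at 2 doses, normalized to buffer and Salinomycin controls.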
Large screens that a line does not name were inactive. Unless noted, calls follow the shape of the dose curve; as a rule, active = well fitted inhibition curve with a large enough effect; inconclusive = small, poorly fitted or top-dose-only effect, or another doubt; inactive = no such curve, though single readings can be large or run the other way.

O=C(c1ccc([N+](=O)[O-])o1)N1CCOCC1	Pf growth 96h 3.29µM, Pf growth 48h inconclusive
COc1ccccc1NC(=O)CSc1nnc(NC(=O)NC2CCCCC2)s1	none (no result: HCV inh, Pf growth 96h, Pf growth 48h)
CC1(C)Cc2c(sc3nc(NCCN4CCOCC4)n4ncnc4c23)CO1	HCV inh inconclusive, Pf growth 96h inconclusive (no result: Pf growth 48h)
Cc1nn(-c2ccccc2)c2[nH]c(=O)c(CNCC3CCCO3)cc12 (configuration not stated)	Pf growth 96h inconclusive
CCN(CC)c1ccc(Nc2cc3n(c(=O)n2)CCc2cc(OC)c(OC)cc2-3)cc1	HCV inh inconclusive, Pf growth 96h 10.4µM, Pf growth 48h inconclusive
Cc1ccc(C)c(S(=O)(=O)N2CCN(C(=O)c3ccc(-n4cncn4)c([N+](=O)[O-])c3)CC2)c1	HCV inh inconclusive, Pf growth 96h 12µM, Pf growth 48h inconclusive
CSc1ccc(CNCc2c(C(=O)O)c(C)n(Cc3ccc(F)cc3Cl)c2C)cc1	none (no result: HCV inh, Pf growth 96h, Pf growth 48h)
CCC(C)(C)NC(=O)C(c1ccc(O)cc1)N(CCOC)C(=O)CCC(=O)Nc1nccs1 (configuration not stated)	Pf growth 48h 2.9µM
COC(=O)CCC(=O)OC1(C)C(=O)C=C2C=C(C3CC3)N(C3CCCC3)C=C2C1=O (configuration not stated)	Pf growth 96h 7.4µM, Pf growth 48h inconclusive
O=C(NNCc1ccccc1)c1ccccn1	none (no result: Pf growth 96h, Pf growth 48h)
COc1ccc(S(=O)(=O)N(C)c2ccc(C(=O)Nc3ccccc3C(=O)N3CCOCC3)cc2)cc1OC	Pf growth 96h inconclusive, Pf growth 48h 12µM, HCMV inh inconclusive
CCCCn1c(C)cc2c(c1=O)[C@H]1O[C@](CCCC)(Cc3cc(OC)c(OC)cc31)O2	Pf growth 96h inconclusive (no result: HCV inh, HCMV inh)
CCN(Cc1ccc(C#CCCO)cc1)CC1CCCN(CCc2cccc(F)c2)C1 (configuration not stated)	HCV inh inconclusive, Pf growth 48h 4.65µM
COc1ccc(-n2c(=O)c(CCC(=O)N3CCN(c4ccccc4O)CC3)nc3ccccc32)cc1	Pf growth 96h 8.3µM, Pf growth 48h 3.7µM, HCMV inh inconclusive
CCc1c(C)c2c(C)nn(-c3ccccc3)c2[nH]c1=O	none
CN1CCN(C(=O)C(=O)c2cn(CC(=O)N3CCCCCC3)c3ccccc23)CC1	none (no result: HCV inh, Pf growth 96h, Pf growth 48h)
COc1ccc(Br)cc1Cn1nnc(C(=O)Nc2cccc(SC)c2)c1N	none (no result: HCV inh, Pf growth 96h, Pf growth 48h)
N#CCc1nn(-c2ccc(F)cc2)c(N)c1C#N	HCMV inh -61
CC(C)CCNC(=O)C12CN(Cc3ccccc3)CC1C(c1ccc([N+](=O)[O-])cc1)=NO2 (configuration not stated)	Pf growth 96h inconclusive, Pf growth 48h inconclusive
CCOc1ccc(NC(=O)c2ccc3c(c2)nnn3C2CCCC2)cc1	none (no result: HCV inh, Pf growth 96h, Pf growth 48h)
CCOc1cc(/C=N/n2cnnc2)ccc1OC(=O)c1cccc([N+](=O)[O-])c1	Pf growth 96h 3.29µM
COc1ccc(-c2cnnn2-c2ccc(NC(=O)c3ccc(S(=O)(=O)N4CCCCC4)cc3)cc2)cc1OC	HCV inh inconclusive, Pf growth 96h 1.47µM, Pf growth 48h 4.15µM
C[C@H](CO)N1C[C@H](C)[C@@H](CN(C)C)Oc2c(NC(=O)C3CC3)cccc2C1=O	HCV inh 3.16µM (no result: Pf growth 96h, Pf growth 48h)
S=c1[nH]cc(Oc2ccc(Cl)cc2Cl)c(=S)[nH]1	none (no result: Pf growth 96h, Pf growth 48h)
COc1ccc(CC2(CO)CCN(CC3=Cc4cc(Cl)ccc4OC3)CC2)cc1	HCV inh 4.5µM, HCMV inh inconclusive
COC(=O)c1sc2cccc(F)c2c1S(=O)(=O)N1CCN(c2cccc(OC)c2)CC1	none (no result: HCV inh, Pf growth 96h, Pf growth 48h)
O=C(Cn1c(=O)oc2cc(S(=O)(=O)NC3CCCC3)ccc21)Nc1ccc(F)c(F)c1	none (no result: HCV inh, Pf growth 96h, Pf growth 48h)
C=CCNc1nc(-c2ccc([N+](=O)[O-])cc2)cs1	HCV inh inconclusive, HCMV inh -69.3
Cc1ccccc1Cc1c(C)nc2nc(SCC(=O)NCCCN3CCCC3)nn2c1C	HCV inh inconclusive, Pf growth 48h inconclusive
O=C(NCc1ccco1)c1cc(-c2cccs2)nc2ccccc12	HCV inh inconclusive, Pf growth 96h 19µM, Pf growth 48h inconclusive
COC(=O)N[C@H](c1ccccc1)[C@@]1(C)C[C@@H]1[C@@H](C)C(=O)Nc1ccc2ccccc2c1	none (no result: Pf growth 96h, Pf growth 48h)
COc1c(C)cccc1C(=O)Nc1ccc(Cl)c(-c2nc3cc(C)ccc3o2)c1	none (no result: HCV inh, Pf growth 96h, Pf growth 48h)
O=C1[C@@H]2C[C@@H]3C[C@H]1C[C@@](O)(C3)C2	none (no result: HCV inh, HCMV inh)
COC(=O)CN1C(=S)N(Cc2ccccc2)C(=O)C1CC(=O)Nc1ccc(Br)cc1 (configuration not stated)	Pf growth 96h inconclusive, Pf growth 48h 15µM
O=C(N/N=C/c1cn(-c2ccccc2)nc1-c1ccc2c(c1)OCCO2)c1ccncc1	none
CCCCOC(=O)c1c(N)n(-c2ccc(OC)cc2OC)c2nc3ccccc3nc12	none (no result: HCV inh, Pf growth 96h, Pf growth 48h)
Cc1occc1C(=O)N/N=C/c1ccc(N(C)C)cc1	none
CCCCCCCCCCCCCCCC(=O)OCC1OC(n2ccc(N)nc2=O)C(O)C1O (configuration not stated)	HCV inh inconclusive (no result: Pf growth 96h, Pf growth 48h)
Cc1ccc2c(c1)c1c(n2CCc2ccc(C)nc2)CCN(C)C1	Pf growth 96h 2.1µM, Pf growth 48h 15µM (no result: HCV inh)
COc1cc(-c2cc(C(=O)Nc3ccc(S(=O)(=O)NCc4ccco4)cc3)c3ccccc3n2)cc(OC)c1OC	HCV inh 0.28µM, Pf growth 96h 17µM, Pf growth 48h 10µM, HCMV inh -63
O=[N+]([O-])c1ccc(/C=N/Nc2ccc3ccccc3c2)o1	HCMV inh -72
COc1ccc(CC(=O)OCC(=O)c2c[nH]c3ccccc23)cc1	HCV inh inconclusive, Pf growth 48h 8.28µM
N=c1n(Cc2ccccc2)c2ccccc2n1CC(O)COc1ccccc1 (configuration not stated)	HCV inh 14µM, Pf growth 96h 9.3µM, Pf growth 48h 15µM, HCMV inh inconclusive
CC(=O)N1CCc2c(sc(NC(=O)c3ccc4c(c3)OCCO4)c2C#N)C1	HCV inh 2.82µM, Pf growth 48h inconclusive
Cc1ccc(CNC(=O)c2cc3c(=O)n(Cc4cccnc4)ccc3nc2C)cc1	none (no result: HCV inh, Pf growth 96h, Pf growth 48h)
O=C(COC(=O)C1(c2ccccc2F)CCCC1)N1CCN(C(=O)c2ccco2)CC1	Pf growth 96h inconclusive, Pf growth 48h inconclusive
Cc1cccc(OCC(=O)NC(C)C(=O)N/N=C/c2c(OCc3ccccc3)ccc3ccccc23)c1 (configuration not stated)	HCV inh 7.94µM, Pf growth 48h 6.57µM, HCMV inh -73.5 (no result: Pf growth 96h)
CC1=NN(C(C#N)c2ccccc2)C(C)(C)C1 (configuration not stated)	none
N#C/C(=C\c1c(Oc2ccc(F)cc2)nc2ccccn2c1=O)c1nc2ccccc2s1	none (no result: HCV inh, Pf growth 96h, Pf growth 48h)
CC(C)CNS(=O)(=O)c1ccc(CCC(=O)Nc2ccc3c(c2)OCO3)cc1	Pf growth 96h 4.15µM
O=c1c(Cl)c(O)c2cccc3c4ccccc4n1c23	none
CCOc1ccc(-c2cc(CCCC(=O)NCCc3ccc(SC)cc3)no2)cc1	none (no result: HCV inh, Pf growth 96h, Pf growth 48h)
COc1cc(C(=O)Nc2nonc2-c2ccc(Cl)cc2)cc(OC)c1OC	none (no result: HCV inh, Pf growth 96h, Pf growth 48h)
CCOC(=O)Cc1c(C)nc2c(-c3cccc(Br)c3)c[nH]n2c1=O	HCV inh inconclusive, Pf growth 48h inconclusive, HCMV inh -93.1
O=C(CN1CCC(NC(=O)c2ccccc2)CC1)NCc1ccccc1F	Pf growth 96h 5.86µM, Pf growth 48h inconclusive
CCOCCc1nn2c(=O)cc(COC(=O)c3ccccc3NC(=O)c3cccs3)nc2s1	none (no result: HCV inh, Pf growth 96h, Pf growth 48h)
CCc1nnc(NC(=O)c2cccc(C(=O)Nc3nnc(CC)s3)n2)s1	HCV inh 1.1µM, Pf growth 96h 9.3µM, HCMV inh -92
CCC(C)N(C(=O)CSc1nc(C)nc2ccccc12)C1CCS(=O)(=O)C1 (configuration not stated)	Pf growth 96h 14.7µM, Pf growth 48h inconclusive
CCOc1ccc2[nH]c3c(NCCc4ccc(OC)c(OC)c4)ncnc3c2c1	HCV inh 12.6µM, Pf growth 96h 3.7µM, Pf growth 48h 4.65µM, HCMV inh -66.1
